Assay [1] concerns the target Rap guanine nucleotide exchange factor 3 (Homo sapiens) (UniProt O95398). In words: Confirmatory qHTS for antagonist of cAMP-regulated guanine nucleotide exchange factor 3 (EPAC1) (AID 1645880). Further: nearly all actives have a fitted effect of over 55% in size. Further: potency means the concentration at half of the fitted maximal effect.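 On activity, negative = inhibition: plate controls were DMSO only for no effect and full effect of the ATA control for full effect.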 The following applies: EPAC1 Rap1B-BODIPY-GDP exchange, fluorescence; activity, negative = inhibition: at 115 µM (top of the series). The procedure, abridged:
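Released BODIPY-GDP fluoresces less than Rap1-bound BODIPY-GDP; the signal is followed at 480/540 nm at 5-min intervals over 30 min, after 5 min at room temperature. Reactions contain 100 nM EPAC1, 250 nM RAP1B-BODIPY-GDP and 50 uM GDP; results are normalized to ATA and DMSO.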
On the technique in general: In qHTS, concentration-response curves come from the screen itself.

Assay [2] has the same target. The assay can be described thus: Counterscreen qHTS for antagonist of cAMP-regulated guanine nucleotide exchange factor 3 (EPAC1) (AID 1645888). Further: % of control where 0% means no effect. The procedure, abridged: (§1)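 Rap1B-BODIPY-GDP 250 nM + GDP 50 uM; cpds 7-pt, final 9.74 nM–152 uM (activator mode) or from 7.32 nM upwards (inhibitor mode); RT; FI 480/540 nm at 5 and 30 min, then ± cAMP, reread.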
Assay [3] concerns the target Tumor susceptibility gene 101 protein (Homo sapiens) (UniProt Q99816). In words: qHTS Assay for Iinhibitors of HIV-1 Budding by Blocking the Interaction of PTAP/TSG101: Hit Validation (AID 651600). Further: on the % scale 0 is the no-effect control and ±100 the full control effect; nearly all actives have a fitted effect of over 70% in size. The procedure, abridged: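 Compounds are added to the Tsg101 binding domain (10 uM final) in pH 7.5 HEPES buffer. FITC-PTAP peptide follows at 50 nM final. After 20 min at r.t., polarized FITC emission is measured.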

Assay [4] has as its target Rap guanine nucleotide exchange factor 4 (Homo sapiens) (UniProt Q8WZA2). The assay can be described thus: Confirmatory qHTS for antagonist of cAMP-regulated guanine nucleotide exchange factor 4 (EPAC2) (AID 1645885). Further: nearly all actives have a fitted effect of over 25% in size. Further: potency means the concentration at half of the fitted maximal effect.
Assay [5] concerns the target Rap guanine nucleotide exchange factor 3 (Homo sapiens) (UniProt O95398). In words: Counterscreen qHTS for agonist of cAMP-regulated guanine nucleotide exchange factor 3 (EPAC1) (AID 1645889). Further: potency means the concentration at half of the fitted maximal effect; nearly all actives have a fitted effect of over 40% in size. The procedure, abridged: as §1
For orientation: Counterscreens check selectivity or assay interference.

A short description of assay [6]: AP1 Signaling Pathway (AID 357; active means well fitted curve in either direction with a large enough effect, not every such curve was filed as active;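 further: ME-180 reporter cells stimulated with EGF at its EC50 level; on the % scale 0 is the no-effect control and ±100 the full control effect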). The conditions noted are these: ME-180 (cervical carcinoma) AP-1-bla reporter, EGF-induced, beta-lactamase ratio, 5 h; at 7.69 µM (top of the series) unless noted. The procedure, abridged: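 A ratiometric CCF4 readout (405 nm excitation; 460 and 530 nm emission) quantified AP-1-driven beta-lactamase in ME-180 cells after 5 h with compound and EC50 EGF; AC50 values were derived for activators and inhibitors.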

Assay [7] in a line: Stat Signaling Pathway (AID 446; active means well fitted curve in either direction with a large enough effect, not every such curve was filed as active;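 further: ME-180 cervical cancer cells given 40 pM IL-6 alongside compound; SIE-controlled beta-lactamase reporter measured as 460/530 nm FRET emission ratio; on the % scale 0 is the no-effect control and ±100 the full control effect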). The procedure, abridged:
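Overnight-plated ME-180 cells bearing a STAT Inducible Element beta-lactamase reporter; 5 h co-exposure to compound and 40 pM IL-6; values normalized to 300 pM IL-6 and 125 nM JAK inhibitor controls.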

Assay [8] has as its target Tyrosyl-DNA phosphodiesterase 1 (Homo sapiens) (UniProt Q9NUW8). The assay can be described thus: Confirmation Assay for Inhibitors of Tyrosyl-DNA Phosphodiesterase (TDP1) (AID 489007). Further: potency means the concentration at half of the fitted maximal effect; nearly all actives have a fitted effect of over 40% in size. The following applies: recombinant human TDP1 enzymatic activity, dose-response. Summed up: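 Compounds are preincubated 15 min at room temperature with 1 nM recombinant human Tdp1. The reaction starts on adding 15 nM FITC-phosphotyrosine DNA substrate, runs 5 min, and is detected by AlphaScreen beads after 10 min.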

A short description of assay [9]: qHTS for Inhibitors of the vitamin D receptor (VDR): Hit Validation using a Texas Red Assay (AID 602201). Further: on the % scale 0 is the no-effect control and ±100 the full control effect. The procedure, abridged:
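After a 2-hour room-temperature incubation, polarization of Texas-Red emission was read (Ex 595 nm/Em 615 nm). Final mix contained 7 nM Texas Red, 1.5 uM VDR-LBD and LG19078.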

Assay [10] in a line: NCATS anti-infectives library activity on HEK293 viability as a counter-qHTS vs the C. elegans viability qHTS (AID 1745854).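 Further: HEK293 cells exposed to compounds for 24 hr before the viability read; on the % scale 0 is the no-effect control and ±100 the full control effect.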 The procedure, abridged: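 Counter-screen for cytotoxicity: HEK293, 24 hr, 37C, compounds up to 41.7 uM final (a dilution series, 1:5). Readout CellTiter-Glo luminescence, 10 min RT. Digitonin control, 83.3 uM final.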
Assay [11] addresses Rap guanine nucleotide exchange factor 3 (Homo sapiens) (UniProt O95398). In words: Confirmatory qHTS for agonist of cAMP-regulated guanine nucleotide exchange factor 3 (EPAC1) (AID 1645881).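 Further: EPAC1 catalysed release of BODIPY-GDP from Rap1B seen as fluorescence loss; 100% = effect of cAMP agonist control; nearly all actives have a fitted effect of over 75% in size.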
Assay [12] deals with Rap guanine nucleotide exchange factor 4 (Homo sapiens) (UniProt Q8WZA2). In words: Confirmatory qHTS for agonist of cAMP-regulated guanine nucleotide exchange factor 4 (EPAC2) (AID 1645884).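 Further: nucleotide exchange releases bodipy-GDP from Rap1 and this lowers its fluorescence; on the % scale 0 is the no-effect control and ±100 the full control effect; nearly all actives have a fitted effect of over 65% in size.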
Sequence of Rap guanine nucleotide exchange factor 4 (Homo sapiens) (Q8WZA2 whole entry, looked up): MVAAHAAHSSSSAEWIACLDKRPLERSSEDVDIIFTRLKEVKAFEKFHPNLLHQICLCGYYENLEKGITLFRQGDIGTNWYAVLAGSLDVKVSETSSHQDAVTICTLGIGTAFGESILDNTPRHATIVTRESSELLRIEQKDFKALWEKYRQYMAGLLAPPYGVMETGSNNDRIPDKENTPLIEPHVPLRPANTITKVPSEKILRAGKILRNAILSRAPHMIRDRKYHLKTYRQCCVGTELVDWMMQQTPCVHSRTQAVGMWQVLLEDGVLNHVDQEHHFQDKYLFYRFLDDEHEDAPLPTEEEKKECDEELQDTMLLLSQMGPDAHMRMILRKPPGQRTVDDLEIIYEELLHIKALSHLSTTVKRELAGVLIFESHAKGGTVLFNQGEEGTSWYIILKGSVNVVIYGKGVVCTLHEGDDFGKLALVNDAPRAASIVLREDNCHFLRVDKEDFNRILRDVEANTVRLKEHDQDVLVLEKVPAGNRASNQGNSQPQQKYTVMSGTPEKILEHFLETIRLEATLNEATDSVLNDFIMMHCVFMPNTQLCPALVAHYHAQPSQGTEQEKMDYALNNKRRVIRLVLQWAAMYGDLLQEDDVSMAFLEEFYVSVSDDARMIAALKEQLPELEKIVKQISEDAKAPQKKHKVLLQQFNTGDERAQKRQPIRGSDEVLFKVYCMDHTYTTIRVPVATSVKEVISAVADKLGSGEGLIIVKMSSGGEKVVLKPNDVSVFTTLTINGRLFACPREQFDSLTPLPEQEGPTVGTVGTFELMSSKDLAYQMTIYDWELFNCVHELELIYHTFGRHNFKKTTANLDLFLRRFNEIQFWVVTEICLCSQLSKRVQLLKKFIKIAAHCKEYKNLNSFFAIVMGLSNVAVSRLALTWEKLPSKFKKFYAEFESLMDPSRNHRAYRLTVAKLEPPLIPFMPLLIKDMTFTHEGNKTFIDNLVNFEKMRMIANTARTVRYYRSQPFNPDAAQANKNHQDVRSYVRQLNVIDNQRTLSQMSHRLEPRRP

Results filed as inconclusive are left out. Unmarked numbers belong to inactive results. Active and inactive are the calls of the source. Unless noted, the call rests on the fitted dose curve; in most records, active means well fitted curve in the direction sought with a large enough effect; inconclusive means small, poorly fitted or top-dose-only effect, or another doubt; inactive means no such curve, though single readings can be large; an effect the other way counts as inactive or inconclusive.

Sequence of Rap guanine nucleotide exchange factor 3 (Homo sapiens) (O95398 whole entry, looked up): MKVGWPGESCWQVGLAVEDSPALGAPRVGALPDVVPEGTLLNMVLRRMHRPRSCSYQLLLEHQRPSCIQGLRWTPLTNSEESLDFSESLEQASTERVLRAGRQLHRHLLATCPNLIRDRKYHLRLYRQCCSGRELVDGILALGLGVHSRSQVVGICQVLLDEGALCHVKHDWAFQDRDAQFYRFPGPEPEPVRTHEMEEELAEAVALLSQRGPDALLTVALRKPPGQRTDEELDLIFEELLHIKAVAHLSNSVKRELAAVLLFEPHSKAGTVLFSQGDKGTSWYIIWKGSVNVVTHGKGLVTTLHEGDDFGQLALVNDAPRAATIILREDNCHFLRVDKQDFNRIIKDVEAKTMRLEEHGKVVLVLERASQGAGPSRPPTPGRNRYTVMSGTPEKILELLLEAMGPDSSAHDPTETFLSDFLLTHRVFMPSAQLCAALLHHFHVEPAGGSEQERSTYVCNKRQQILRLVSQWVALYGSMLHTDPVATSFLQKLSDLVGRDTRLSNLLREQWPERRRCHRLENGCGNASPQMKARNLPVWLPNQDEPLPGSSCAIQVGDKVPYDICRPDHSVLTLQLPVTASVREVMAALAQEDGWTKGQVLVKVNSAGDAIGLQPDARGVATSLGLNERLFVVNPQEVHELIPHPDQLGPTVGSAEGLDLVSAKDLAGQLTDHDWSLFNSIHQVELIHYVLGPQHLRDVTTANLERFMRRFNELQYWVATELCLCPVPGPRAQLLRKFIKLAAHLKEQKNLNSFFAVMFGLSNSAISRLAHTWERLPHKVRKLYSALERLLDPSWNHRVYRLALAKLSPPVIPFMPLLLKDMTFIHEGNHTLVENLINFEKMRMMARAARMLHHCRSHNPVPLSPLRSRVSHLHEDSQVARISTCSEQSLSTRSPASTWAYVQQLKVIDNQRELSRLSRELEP
Sequence of Tyrosyl-DNA phosphodiesterase 1 (Homo sapiens) (Q9NUW8 whole entry, looked up): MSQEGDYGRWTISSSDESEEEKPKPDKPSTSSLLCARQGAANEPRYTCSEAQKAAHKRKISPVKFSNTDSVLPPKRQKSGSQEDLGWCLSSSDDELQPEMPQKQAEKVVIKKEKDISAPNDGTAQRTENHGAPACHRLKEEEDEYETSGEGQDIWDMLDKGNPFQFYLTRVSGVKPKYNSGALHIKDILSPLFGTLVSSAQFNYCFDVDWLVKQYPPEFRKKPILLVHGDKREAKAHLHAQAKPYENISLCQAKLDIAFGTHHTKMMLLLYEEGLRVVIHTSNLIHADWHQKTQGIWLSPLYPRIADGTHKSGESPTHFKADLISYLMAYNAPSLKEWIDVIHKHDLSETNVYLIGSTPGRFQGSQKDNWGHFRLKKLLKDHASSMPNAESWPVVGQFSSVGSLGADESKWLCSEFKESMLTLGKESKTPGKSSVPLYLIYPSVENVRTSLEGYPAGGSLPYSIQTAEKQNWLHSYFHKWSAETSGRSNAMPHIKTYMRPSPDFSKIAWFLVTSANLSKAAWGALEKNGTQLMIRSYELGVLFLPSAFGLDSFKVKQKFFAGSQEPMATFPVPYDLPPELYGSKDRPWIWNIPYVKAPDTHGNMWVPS
Sequence of Tumor susceptibility gene 101 protein (Homo sapiens) (Q99816 whole entry, looked up, the tested form may be a part): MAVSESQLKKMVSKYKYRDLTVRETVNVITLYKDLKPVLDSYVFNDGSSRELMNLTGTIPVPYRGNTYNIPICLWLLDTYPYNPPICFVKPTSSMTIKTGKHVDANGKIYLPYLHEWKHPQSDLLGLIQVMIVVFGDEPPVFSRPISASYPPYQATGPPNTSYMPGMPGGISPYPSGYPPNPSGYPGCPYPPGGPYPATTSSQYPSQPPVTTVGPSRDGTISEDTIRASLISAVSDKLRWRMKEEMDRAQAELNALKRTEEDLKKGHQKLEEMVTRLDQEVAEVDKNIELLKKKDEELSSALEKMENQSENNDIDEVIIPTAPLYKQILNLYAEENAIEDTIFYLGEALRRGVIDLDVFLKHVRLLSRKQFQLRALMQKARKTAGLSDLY

For the compound `CC[n+]1c(/C=C/C=C/N(C(C)=O)c2ccccc2)sc2ccccc21`, the Potency in assay [1] is 84.9 µM (active). In addition, the Potency result in assay [2] is “inactive”.

For the compound `CCOc1ccc(-c2nn(-c3ccccc3)cc2/C=C2\SC(=S)N(C3CCS(=O)(=O)C3)C2=O)cc1` (stereo not drawn), the Potency entry in assay [1] and in [2] was “inactive” throughout.

`Fc1ccc(Nc2cncc(-c3ccsc3)c2)cc1Cl`: the Potency in assay [1] was 75.7 µM (active). Also, in [2], the Potency entry was “inactive”.

In the case of `COC(=O)c1ccccc1-c1c2ccc(=N)cc-2oc2cc(N)ccc12`, the Potency result in assay [1] and in assay [2] was “inactive” each time.

Take `COc1ccc(C(=O)Nc2nc(-c3ccc([N+](=O)[O-])cc3)c(-c3ccc(OC)cc3)s2)cc1`: the Potency result in assay [3], in assay [1], in assay [4] and in assay [2] was “inactive” each time. In addition, in assay [5], the Potency is 63.1 µM (active).

On to `CN1c2ccccc2C(C)(C)C12C=Nc1c(cc(N3CCOCC3)c3ccccc13)O2` (stereo not drawn), for which the Potency entry in [1] and in [2] was “inactive” throughout.

As to `CN1CC=C2C(C#N)=C(N)C(C#N)(C#N)[C@H](c3cccc(Cl)c3)C2C1` (stereo partly drawn), in assay [6], the activity change, negative = inhibition was -16.2% [at 17.2 µM]. For the same compound, in assay [7], the compound was called inactive.

On to `O=C(O)c1ccc(COc2ccccc2/C=C2/NC(=O)N(c3cccc(Cl)c3)C2=O)cc1`, for which the Potency in assay [8] is 10 µM (active).

Regarding `O=[N+]([O-])c1c(Nc2ccccn2)cc(Cl)c2nonc12`, the Potency result in assay [9] is “inactive”.

For the compound `COc1cccc(Nc2nnc(-c3cc4ccc(O)cc4oc3=O)s2)c1`, the Potency result in assay [10] is “inactive”.

On to `O=C1CCC[C@@H]2CC(N(Cc3cc4ccccc4s3)c3ccccc3)C[C@@H]3CCN1[C@H]23` (stereo partly drawn), for which the Potency result in assay [11], in [12] and in assay [4] was “inactive” each time.

With `O=C(Nc1sc2c(c1C(=O)O)CCCC2)c1ccc(Cl)cc1`, the Potency entry in assay [11] and in assay [4] was “inactive” throughout. Besides, the activation in assay [12] was 1.39% [at 17.1 µM, percent relative to cAMP agonist control].

Take `Cc1ccccc1CN1C(=O)C(C)Sc2ccc(-c3ccco3)cc21` (stereo not drawn): the Potency entry in assay [11], in [12] and in assay [4] was “inactive” each time.

Regarding `Cc1ccc(C)n1-c1nn(S(=O)(=O)c2ccccc2)c2cccc(F)c12`, the Potency result in [11] and in assay [12] was “inactive” each time. Besides, in assay [4], the Potency was 13.5 µM (active).

Regarding `COC(=O)[C@]12CCCCC=C1N(Cc1ccco1)C(=O)[C@H](CC(=O)NCc1cccs1)C2`, the Potency result in assay [11], in assay [12] and in [4] was “inactive” in each case.

Consider `CC(C)C[C@H]1COCCS(=O)(=O)N1Cc1cccc(C(F)(F)F)c1`, for which the Potency result in assay [11], in [12] and in assay [4] was “inactive” each time.

As to `NS(=O)(=O)c1ccc2c(c1)C1C=CCC1C(C1CC=CCC1)N2` (stereo not drawn), the Potency entry in assay [11] and in [4] was “inactive” in each case. The activation in [12] is 6.51% [at 17.1 µM, percent relative to cAMP agonist control].

Regarding `Cc1ccccc1/C=C1\SC(=S)N(/N=C/c2cc([N+](=O)[O-])ccc2O)C1=O`, the Potency entry in assay [11], in [12] and in assay [4] was “inactive” throughout.

For the compound `Cc1nc2c(OCc3ccc(OC(F)F)cc3)cccn2c1N(C)C(=O)CCC1CCCC1`, the Potency entry in [11] and in [12] was “inactive” throughout. The Potency in assay [4] is 26.9 µM (active).

`Oc1ccc(N=Cc2ccc(OCc3ccccc3)cc2)cc1`: the Potency result in assay [11] and in [4] was “inactive” each time. In assay [12], the activation is 11.9% [at 17.1 µM, percent relative to cAMP agonist control].

With `CC(NS(=O)(=O)OCC(Cl)(Cl)Cl)c1ccc(C(C)(C)C)cc1` (stereo not drawn), the Potency result in assay [11] and in assay [4] was “inactive” throughout. The activation in assay [12] is 4.78% [at 17.1 µM, percent relative to cAMP agonist control].
